From ChEMBL document CHEMBL3988442, “University of Dundee, Small-Polar-MMV Screening Library” (2021)
Among all 48,000 compounds or so, about 13,000 (27%) showed an effect of 50% or more. Some of the results follow.

Each molecule was assayed on Wolbachia pipientis (assay: Anti-Wolbachia Cell-Based Screen). Conditions: 5 µM.
Assay type: functional
Design: scale not given: in the data most compounds retested in dose-response had high values

| Structure (SMILES) | Percent Effect [%] |
| --- | --- |
| Cc1occc1C(=O)Nc1cccc(C(=O)OCC2CCCN2)c1.Cl (stereo unspecified) | -3.308 |
| CCS(=O)(=O)N1CCC(n2nc(-c3cc(C)oc3C)ccc2=O)CC1 | 128.2 |
| CN(CC(=O)Nc1ccncc1)C1CCCN(c2cccnn2)C1 (stereo unspecified) | 95.39 |
| CCc1c(C)nc2cc(C3CCN(Cc4ccncc4C)C3)nn2c1O (stereo unspecified) | 81.51 |
| CCS(=O)(=O)N1CCC2(CN(c3cc(OC)ncn3)C2)C1 | -9.777 |
| CCC(=O)N1CCN(C(=O)Nc2ccc(Cl)cc2)[C@H]2CS(=O)(=O)C[C@H]21 | 20.51 |
| CCO[C@@H]1CC[C@H]2[C@H]1OCCN2C(=O)c1nn(C)c2ccccc12 | 106.4 |
| O=C(NCCCOCC1CC1)Nc1cccnc1N1CCOCC1 | -4.484 |
| CCCc1noc(CN2CCN(CCC(C)C)CC2)n1 | 7.482 |
| COc1ccccc1NC(=O)c1[nH]nc(C(C)C)c1Br | -4.147 |
| CC(CO)(NCc1noc(Cc2ccccc2)n1)C1CCCCC1 (stereo unspecified) | 91.55 |
| CC(O)CN(C)S(=O)(=O)c1ccc(C#N)cc1F (stereo unspecified) | -5.528 |
| Cc1noc([C@@]23CCO[C@@H]2CCN(C(=O)CCC(C)C)C3)n1 | 4.63 |
| CN(C)C1CCN(C(=O)c2ccc(Cn3ccccc3=O)o2)CC1 | -4.856 |
| Cc1noc(C2CCN(C(=O)c3ccc(NC4CC4)nc3)CC2)n1 | -4.487 |
| Cc1nn(C)c(N(C)C)c1CNCCC(=O)NC1CCCCC1 | 122.8 |
| CN(C)Cc1ccc(C2CCCCN2C(=O)c2cccc(CO)n2)cc1 (stereo unspecified) | 7.792 |
| Cc1ccc(CN2CC(O)CN(C(=O)OCC(C)C)CC2=O)cc1 (stereo unspecified) | 102.7 |
| CC(C)c1nc2n(n1)CC(NCc1nnc(C(C)C)o1)CC2 (stereo unspecified) | 2.327 |
| CCOCC(=O)NCC(Cc1cccc(F)c1)n1cccc1 (stereo unspecified) | 6.887 |
| Cl.c1ccc(CNc2cc(C3CCCNC3)ccn2)nc1 (stereo unspecified) | 70.58 |
| Cc1ccc(C(=O)NCCCC2(C3OCCO3)CCOCC2)cc1C | -3.842 |
| Cc1cc(NC(=O)CNC(C)(C)c2ccccc2)on1 | 5.655 |
| CCCn1nccc1C(=O)N1CCN(C2CCc3ccccc3C2)CC1 (stereo unspecified) | -8.816 |
| CN(C)c1ncc(CNC(=O)Nc2ccccc2F)n1C | -5.654 |
| N#Cc1ccc(CN2CCN(C(=O)C3CCC3)[C@@H]3CS(=O)(=O)C[C@@H]32)cc1 | -4.315 |

| Structure (SMILES) | Percent Effect [%] |
| --- | --- |
| COCCC1CCCCN1Cc1nc(Cc2cccc(F)c2)no1 (stereo unspecified) | 4.701 |
| CCn1nc(C)cc1S(=O)(=O)N1CCC2(CCCN(C(C)C)C2=O)C1 (stereo unspecified) | -24.78 |
| O=C(NCCn1cccc1)C1CCCN(C2CCCC2)C1 (stereo unspecified) | -8.525 |
| c1ccc2nc(NCC3(N4CCOCC4)CCSC3)cnc2c1 (stereo unspecified) | -14.05 |
| CCc1nccn1CCCNc1nccc(-c2c(C)nn(C)c2C)n1 | 0.4363 |
| CN(c1nc(Cn2cnccc2=O)cs1)C1CC1 | 6.38 |
| CN1CCN(C[C@H]2CC[C@@H](Cc3ccc(CN4CCCC4)cc3)O2)CC1 | -1.169 |
| O=C(O)C(F)(F)F.O=C(O)C(F)(F)F.O=C(O)c1cc2c(nc1N1CCOCC1)CCN(C1CCOC1)CC2 (stereo unspecified) | -7.215 |
| O=C(N1CCOCC1)N1C[C@H]2CC[C@@H]1CN(C1Cc3ccccc3C1)C2 | 12.43 |
| Cc1nn(CCO)c(C)c1CNC1CCc2c(F)cccc21 (stereo unspecified) | 1.037 |
| COc1nn(C)c2c1CCCN(C(=O)c1cscn1)C2 | 93.39 |
| O=C(O)c1ccnc(-c2ccnc(N3CCCCCC3)n2)c1 | -0.3436 |
| N#Cc1cn(C2CC2)c(=O)n(Cc2cc(-c3cccs3)on2)c1=O | 15.09 |
| Cc1ccc(N2CCCC(NCc3ccc(Cl)o3)C2)nn1 (stereo unspecified) | 93.48 |
| NC(=O)CCn1nnc(-c2cc3ccccc3o2)n1 | 8.655 |
| CN1CCN(Cc2cccnc2)C(=O)C12CCN(CC1CCOC1)CC2.O=C(O)C(F)(F)F.O=C(O)C(F)(F)F.O=C(O)C(F)(F)F (stereo unspecified) | -19.27 |
| CCOCC1CN(Cc2ccsc2)Cc2cnn(C)c21 (stereo unspecified) | 100.2 |
| CN(C)c1ccccc1C(=O)N1C[C@@H](CN2CCOCC2)[C@@H](CO)C1 | 9.943 |
| Cc1ccccc1OCC(=O)N1CC[C@]2(C[C@@H](OCC3CC3)CO2)C1 | 14.13 |
| Cc1cccc(NC(=O)N(CCC(F)(F)F)C[C@H](O)CO)c1 | -5.672 |
| Cc1cc(-c2nn(C)c(Cl)c2CN2CCC3(CC2)[C@H](O)C[C@@H]3O)no1 | 0.9032 |
| Cc1cc(-c2cnc(NC3CC3)nc2-c2ccoc2)on1 | 98.24 |
| CCC(C)N(C)CCNC(=O)NCc1cccc(-n2cncn2)c1 (stereo unspecified) | 23.44 |
| Cn1ncnc1NCc1ccc(Cl)cc1 | 106 |
| CC(C)C(=O)N1CCCC(c2cncc(Oc3cccnc3)n2)C1 (stereo unspecified) | 130.5 |
